# Measurements as given in publication PMC7862700, “An all-to-all approach to the identification of sequence-specific readers for epigenetic DNA modifications on cytosine”.
# Key:
# Assay in all cases: DAPPL (digital affinity profiling via proximity ligation, sequencing); 10 mM Tris-HCl pH 7.5, 50 mM NaCl, 1 mM DTT, 4% glycerol, room temperature, 30 min; GST-TFs on glutathione beads, 16-mer random dsDNA library, 0.1% formaldehyde crosslink after washing; high values mean tight binding
# [1] = target: T1, FEV (Homo sapiens, UniProt Q99581 1-238); settings: protein: recombinant; tags: N-terminal GST; dsDNA, one strand shown
# T1 sequence: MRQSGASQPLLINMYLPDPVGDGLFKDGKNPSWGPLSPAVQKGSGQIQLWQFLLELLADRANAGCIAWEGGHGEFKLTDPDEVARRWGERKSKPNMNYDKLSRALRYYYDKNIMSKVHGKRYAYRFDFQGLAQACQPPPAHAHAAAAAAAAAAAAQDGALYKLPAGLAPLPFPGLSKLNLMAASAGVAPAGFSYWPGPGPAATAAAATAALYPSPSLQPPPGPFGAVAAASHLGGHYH
# Method in brief: (§1)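 Binding signal is given per hexamer as its read frequency for a factor divided by its frequency in the tag-only sample. GST-fused human transcription factors were expressed in yeast, captured on glutathione beads, barcoded with DNA and pooled with that sample, then incubated with 200 nmole of a 16-mer random double-stranded DNA library in Tris/NaCl/DTT/glycerol buffer for 30 min at room temperature. The pools were then washed, crosslinked, proximity-ligated, amplified by PCR and sequenced on an Illumina NextSeq500.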
# [2] = target: ETV5 (Homo sapiens, UniProt P41161 1-510); settings: protein: recombinant; tags: N-terminal GST; dsDNA, one strand shown
# Sequence of ETV5 (P41161 whole entry): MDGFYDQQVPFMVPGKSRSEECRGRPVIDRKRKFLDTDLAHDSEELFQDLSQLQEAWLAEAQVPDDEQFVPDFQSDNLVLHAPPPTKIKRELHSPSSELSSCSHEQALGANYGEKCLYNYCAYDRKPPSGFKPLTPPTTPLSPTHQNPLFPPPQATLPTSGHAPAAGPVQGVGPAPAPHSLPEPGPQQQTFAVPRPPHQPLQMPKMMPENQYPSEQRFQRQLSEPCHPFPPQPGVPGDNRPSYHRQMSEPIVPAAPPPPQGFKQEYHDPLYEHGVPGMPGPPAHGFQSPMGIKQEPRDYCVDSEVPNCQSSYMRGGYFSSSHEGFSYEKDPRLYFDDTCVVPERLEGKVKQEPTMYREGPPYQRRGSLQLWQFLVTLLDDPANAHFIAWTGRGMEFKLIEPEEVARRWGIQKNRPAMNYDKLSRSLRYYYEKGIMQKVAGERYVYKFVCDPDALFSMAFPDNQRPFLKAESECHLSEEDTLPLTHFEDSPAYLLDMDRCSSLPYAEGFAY
# Method in brief: as §1
# [3] = target: HSF1 (Homo sapiens, UniProt Q00613 1-529); settings: protein: recombinant; tags: N-terminal GST; chain copies: 3; dsDNA, one strand shown
# Sequence of HSF1 (Q00613 whole entry): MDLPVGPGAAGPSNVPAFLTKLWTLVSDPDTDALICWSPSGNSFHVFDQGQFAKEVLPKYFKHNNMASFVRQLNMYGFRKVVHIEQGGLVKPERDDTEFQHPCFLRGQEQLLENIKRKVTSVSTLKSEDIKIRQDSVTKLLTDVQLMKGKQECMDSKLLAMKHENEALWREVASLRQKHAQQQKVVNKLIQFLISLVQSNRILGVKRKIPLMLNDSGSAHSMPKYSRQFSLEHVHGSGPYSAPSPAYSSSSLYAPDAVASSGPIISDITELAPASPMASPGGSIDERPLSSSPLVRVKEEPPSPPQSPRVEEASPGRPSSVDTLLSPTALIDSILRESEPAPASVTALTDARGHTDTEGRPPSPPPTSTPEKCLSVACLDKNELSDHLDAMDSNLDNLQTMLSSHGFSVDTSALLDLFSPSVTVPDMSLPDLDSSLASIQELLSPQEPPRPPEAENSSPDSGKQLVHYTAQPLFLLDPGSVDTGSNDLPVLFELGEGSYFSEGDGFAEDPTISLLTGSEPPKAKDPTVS
# Method in brief: as §1
# [4] = target: T2, SPIC (Homo sapiens, UniProt Q8N5J4 1-248); settings: protein: recombinant; tags: N-terminal GST; dsDNA, one strand shown
# T2 sequence: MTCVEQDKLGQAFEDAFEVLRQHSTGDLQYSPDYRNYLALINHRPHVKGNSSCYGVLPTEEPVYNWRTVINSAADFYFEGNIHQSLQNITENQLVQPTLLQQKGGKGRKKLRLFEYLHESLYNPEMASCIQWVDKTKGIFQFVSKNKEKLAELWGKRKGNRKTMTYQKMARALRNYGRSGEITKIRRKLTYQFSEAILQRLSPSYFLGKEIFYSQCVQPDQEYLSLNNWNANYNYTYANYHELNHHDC
# Method in brief: as §1
# [5] = target: ELF4 (Homo sapiens, UniProt Q99607 1-663); settings: protein: recombinant; tags: N-terminal GST; dsDNA, one strand shown
# Sequence of ELF4 (Q99607 whole entry): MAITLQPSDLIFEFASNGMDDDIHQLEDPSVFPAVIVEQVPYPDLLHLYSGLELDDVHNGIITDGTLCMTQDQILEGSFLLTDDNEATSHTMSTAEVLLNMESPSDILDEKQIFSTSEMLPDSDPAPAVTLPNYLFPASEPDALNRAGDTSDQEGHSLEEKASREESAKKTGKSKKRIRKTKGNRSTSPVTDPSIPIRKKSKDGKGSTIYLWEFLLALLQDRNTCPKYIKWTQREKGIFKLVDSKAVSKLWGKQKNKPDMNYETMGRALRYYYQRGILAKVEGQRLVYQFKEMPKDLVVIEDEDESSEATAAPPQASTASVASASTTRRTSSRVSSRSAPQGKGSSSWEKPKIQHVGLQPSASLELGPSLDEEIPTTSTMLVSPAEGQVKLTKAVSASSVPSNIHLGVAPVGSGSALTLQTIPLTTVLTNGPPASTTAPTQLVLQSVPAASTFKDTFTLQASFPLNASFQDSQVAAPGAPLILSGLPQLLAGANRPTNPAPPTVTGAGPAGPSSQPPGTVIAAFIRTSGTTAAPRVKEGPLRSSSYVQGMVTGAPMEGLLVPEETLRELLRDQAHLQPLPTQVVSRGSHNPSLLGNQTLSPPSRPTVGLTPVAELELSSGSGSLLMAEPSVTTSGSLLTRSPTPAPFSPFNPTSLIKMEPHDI
# Method in brief: as §1
# [6] = target: T3, ELK4 (Homo sapiens, UniProt P28324-2 1-405); settings: protein: recombinant; tags: N-terminal GST; dsDNA, one strand shown
# T3 sequence: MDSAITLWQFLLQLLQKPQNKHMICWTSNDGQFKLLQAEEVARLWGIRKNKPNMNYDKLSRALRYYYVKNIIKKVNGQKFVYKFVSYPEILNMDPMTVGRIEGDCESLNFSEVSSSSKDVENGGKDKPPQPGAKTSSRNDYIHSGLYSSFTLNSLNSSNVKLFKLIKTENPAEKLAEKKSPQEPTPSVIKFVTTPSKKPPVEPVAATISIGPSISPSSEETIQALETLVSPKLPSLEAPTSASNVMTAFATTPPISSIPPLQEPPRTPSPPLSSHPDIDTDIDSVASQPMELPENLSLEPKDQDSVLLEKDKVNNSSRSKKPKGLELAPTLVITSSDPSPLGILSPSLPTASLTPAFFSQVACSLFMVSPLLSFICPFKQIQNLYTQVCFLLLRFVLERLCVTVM
# Method in brief: as §1
# [7] = target: T4, ETV2 (Homo sapiens, UniProt O00321 1-342); settings: protein: recombinant; tags: N-terminal GST; dsDNA, one strand shown
# T4 sequence: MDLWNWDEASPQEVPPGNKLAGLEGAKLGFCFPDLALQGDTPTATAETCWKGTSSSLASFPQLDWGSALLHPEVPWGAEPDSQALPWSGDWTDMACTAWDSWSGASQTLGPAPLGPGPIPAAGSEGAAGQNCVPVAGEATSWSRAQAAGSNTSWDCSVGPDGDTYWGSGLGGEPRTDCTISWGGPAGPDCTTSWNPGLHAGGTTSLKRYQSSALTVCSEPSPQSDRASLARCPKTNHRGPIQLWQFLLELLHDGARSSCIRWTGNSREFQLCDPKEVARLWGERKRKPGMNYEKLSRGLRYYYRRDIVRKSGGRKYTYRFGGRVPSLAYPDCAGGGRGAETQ
# Method in brief: as §1
# [8] = target: T5, ELF3 (Homo sapiens, UniProt P78545 1-371); settings: protein: recombinant; tags: N-terminal GST; dsDNA, one strand shown
# T5 sequence: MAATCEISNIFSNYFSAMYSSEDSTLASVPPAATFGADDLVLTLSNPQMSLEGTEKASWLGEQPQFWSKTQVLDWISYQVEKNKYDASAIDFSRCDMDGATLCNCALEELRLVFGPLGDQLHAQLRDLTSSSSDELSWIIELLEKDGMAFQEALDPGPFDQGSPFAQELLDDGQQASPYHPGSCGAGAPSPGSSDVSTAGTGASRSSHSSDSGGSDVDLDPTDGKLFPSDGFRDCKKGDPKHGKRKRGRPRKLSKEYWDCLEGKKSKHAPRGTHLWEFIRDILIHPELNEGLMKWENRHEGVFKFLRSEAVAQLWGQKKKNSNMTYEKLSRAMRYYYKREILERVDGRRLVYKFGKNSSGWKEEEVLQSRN
# Method in brief: as §1
# [9] = target: CRX (Homo sapiens, UniProt O43186 1-299); settings: protein: recombinant; tags: N-terminal GST; dsDNA, one strand shown
# Sequence of CRX (O43186 whole entry): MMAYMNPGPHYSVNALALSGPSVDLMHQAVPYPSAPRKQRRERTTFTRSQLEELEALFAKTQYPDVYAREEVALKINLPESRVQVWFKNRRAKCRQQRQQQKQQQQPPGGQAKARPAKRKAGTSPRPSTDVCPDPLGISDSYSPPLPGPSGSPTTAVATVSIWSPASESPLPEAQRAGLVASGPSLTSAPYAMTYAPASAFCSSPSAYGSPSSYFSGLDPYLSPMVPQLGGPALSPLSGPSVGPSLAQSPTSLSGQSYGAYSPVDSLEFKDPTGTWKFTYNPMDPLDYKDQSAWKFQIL
# Method in brief: as §1
sequence,measurement,setting,value
TGGTAT,binding signal,[1],"1.26 fold enrichment (6-mer frequency, TF over GST control)"
same,binding signal,[2],"1.37 fold enrichment (6-mer frequency, TF over GST control)"
same,binding signal,[3],"1.35 fold enrichment (6-mer frequency, TF over GST control)"
same,binding signal,[4],"1.39 fold enrichment (6-mer frequency, TF over GST control)"
same,binding signal,[5],"1.42 fold enrichment (6-mer frequency, TF over GST control)"
same,binding signal,[6],"1.47 fold enrichment (6-mer frequency, TF over GST control)"
same,binding signal,[7],"1.33 fold enrichment (6-mer frequency, TF over GST control)"
same,binding signal,[8],"1.45 fold enrichment (6-mer frequency, TF over GST control)"
same,binding signal,[9],"1.39 fold enrichment (6-mer frequency, TF over GST control)"
